Calls of active or inactive are those of the source. The calls were made as follows: active = hit-call score of the fitted dose curve at least 0.9, where 1 is the maximum; inactive = score below 0.9.
How the values were obtained:
Details in all cases: mRNA level, 48 h; actives raise or lower the signal
[1] = read-out: 3-Hydroxy-3-Methylglutaryl-CoA Synthase 2 (HMGCS2), HMGCS2 (gene 3158); test: LTEA_HepaRG_HMGCS2: Life Technologies and Expression Analysis (LTEA) Assay for 3-Hydroxy-3-Methylglutaryl-CoA Synthase 2 (HMGCS2) using HepaRG (AID 2283504)
Procedure, shortened: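 Human HepaRG cells in serum-free induction medium were exposed in duplicate for 48 h to 8-point half-log series from 100 uM top in 0.5% DMSO. HMGCS2 mRNA measured by TaqMan qRT-PCR, normalised to ACTB, GAPDH, POLR2A; bidirectional fit versus DMSO.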

[2] = read-out: HGF (gene 3082); test: LTEA_HepaRG_HGF: Life Technologies and Expression Analysis (LTEA) Assay for Hepatocyte Growth Facto (HGF) using HepaRG (AID 2283505)
Procedure, shortened: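 Differentiated HepaRG cells in serum-free induction medium exposed 48 h in duplicate, 8 half-log concentrations from 100 uM in 0.5% DMSO. HGF mRNA by qRT-PCR, normalised to ACTB, GAPDH, POLR2A; bidirectional fitting.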

[3] = read-out: Insulin Like Growth Factor 1 (IGF1), IGF1 (gene 3479); test: LTEA_HepaRG_IGF1: Life Technologies and Expression Analysis (LTEA) Assay for Insulin Like Growth Factor 1 (IGF1) using HepaRG (AID 2283506)
Procedure, shortened: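 Using human HepaRG liver cells, IGF1 transcript induction or suppression is measured 48 h after dosing across eight concentrations capped at 100 uM. Values derive from bidirectional concentration-response fitting with DMSO as baseline.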

[4] = read-out: Intercellular Adhesion Molecule 1 (ICAM1), ICAM1 (gene 3383); test: LTEA_HepaRG_ICAM1: Life Technologies and Expression Analysis (LTEA) Assay for Intercellular Adhesion Molecule 1 (ICAM1) using HepaRG (AID 2283507)
Procedure, shortened: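 Differentiated human HepaRG cells in serum-free induction medium exposed 48 h in duplicate to 8 half-log concentrations (top 100 uM, 0.5% DMSO). ICAM1 mRNA quantified by TaqMan qRT-PCR, normalized to ACTB, GAPDH and POLR2A; bidirectional fitting versus DMSO.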

[5] = read-out: Insulin-like growth factor-binding protein 1 (IGFBP1), IGFBP1 (gene 3484); test: LTEA_HepaRG_IGFBP1: Life Technologies and Expression Analysis (LTEA) Assay for Insulin-like growth factor-binding protein 1 (IGFBP1) using HepaRG (AID 2283508)
Procedure, shortened: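 HepaRG cells, plated 48 h then switched to serum-free induction medium, exposed in duplicate for 48 h to 8-point half-log series from 100 uM in 0.5% DMSO. mRNA measured by qRT-PCR, normalized to ACTB/GAPDH/POLR2A; bidirectional fit versus DMSO.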

[6] = read-out: Interleukin 6 (IL6), IL6 (gene 3569); test: LTEA_HepaRG_IL6: Life Technologies and Expression Analysis (LTEA) Assay for Interleukin 6 (IL6) using HepaRG (AID 2283509)
Procedure, shortened: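 HepaRG, ~100,000 cells/well, 48 h pre-culture; serum-free induction medium; cmpd 8-pt half-log from 100 uM, 0.5% DMSO, duplicate, 48 h. Lysis in RLT, TaqMan qRT-PCR; gain or loss vs DMSO.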

[7] = read-out: Interleukin 6 Receptor (IL6R), IL6R (gene 3570); test: LTEA_HepaRG_IL6R: Life Technologies and Expression Analysis (LTEA) Assay for Interleukin 6 Receptor (IL6R) using HepaRG (AID 2283510)
Procedure, shortened: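 Concentration-response in human liver HepaRG cells: eight concentrations from 100 uM downward by half-logs, 48 h exposure, 0.5% DMSO vehicle. IL6R mRNA change measured by qRT-PCR and fitted in both directions relative to vehicle.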

[8] = read-out: Potassium channel subfamily K member 1 (KCNK1), KCNK1 (gene 3775); test: LTEA_HepaRG_KCNK1: Life Technologies and Expression Analysis (LTEA) Assay for Potassium channel subfamily K member 1 (KCNK1) using HepaRG (AID 2283511)
Procedure, shortened: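 Gain or loss of KCNK1 mRNA is the read-out, quantified by qRT-PCR against three housekeeping genes after 48 h chemical treatment of human HepaRG liver cells. Concentrations ran from 100 uM downward in half-log steps, vehicle 0.5% DMSO.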

[9] = read-out: Keratin 19 (KRT19), KRT19 (gene 3880); test: LTEA_HepaRG_KRT19: Life Technologies and Expression Analysis (LTEA) Assay for Keratin 19 (KRT19) using HepaRG (AID 2283512)
Procedure, shortened: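 Differentiated HepaRG cells in serum-free induction medium, exposed 48 h in duplicate to 8 half-log concentrations up to 100 uM in 0.5% DMSO. KRT19 mRNA by qRT-PCR, normalized to ACTB, GAPDH, POLR2A; bidirectional fit vs DMSO.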

[10] = read-out: JUN Transcription Factor, JUN (gene 3725); test: LTEA_HepaRG_JUN: Life Technologies and Expression Analysis (LTEA) Assay for JUN Transcription Factor using HepaRG (AID 2283513)
Procedure, shortened: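 Human HepaRG liver cells receive test chemicals in 0.5% DMSO for 48 h across an eight-point range topping at 100 uM. Expression changes in JUN are scored in both directions against the DMSO vehicle.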

[11] = read-out: Lipase C (LIPC), LIPC (gene 3990); test: LTEA_HepaRG_LIPC: Life Technologies and Expression Analysis (LTEA) Assay for Lipase C (LIPC) using HepaRG (AID 2283514)
Procedure, shortened: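 Read-out is LIPC transcript level by TaqMan qRT-PCR, normalized to three housekeeping genes, after 48 h chemical treatment of human HepaRG liver cells. Curves span eight concentrations topping at 100 uM; activity in either direction scored relative to 0.5% DMSO.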

[12] = read-out: Lipoprotein lipase (LPL), LPL (gene 4023); test: LTEA_HepaRG_LPL: Life Technologies and Expression Analysis (LTEA) Assay for Lipoprotein lipase (LPL) using HepaRG (AID 2283515)
Procedure, shortened: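 Read-out is LPL transcript level by qRT-PCR, normalized to three housekeeping genes and fitted bidirectionally against the DMSO control. Human HepaRG cells received chemicals for 48 h at up to 100 uM.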

[13] = read-out: MicroRNA 122 (MIR122), gene 406906; test: LTEA_HepaRG_MIR122: Life Technologies and Expression Analysis (LTEA) Assay for MicroRNA 122 (MIR122) using HepaRG (AID 2283516); also: the transcript read is the microRNA miR-122
Procedure, shortened: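 HepaRG, 48 h exposure, 8-pt half-log from 100 uM, 0.5% DMSO; TaqMan qRT-PCR; bidirectional fit vs DMSO.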

[14] = read-out: matrix metalloproteinase-10 (MMP10), MMP10 (gene 4319); test: LTEA_HepaRG_MMP10: Life Technologies and Expression Analysis (LTEA) Assay for matrix metalloproteinase-10 (MMP10) using HepaRG (AID 2283517)
Procedure, shortened: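 Gain or loss of MMP10 mRNA is fitted relative to the 0.5% DMSO vehicle. The human hepatic line HepaRG receives a 48-hour serum-free exposure, in duplicate, with a maximum concentration of 100 uM.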

[15] = read-out: MYC, MYC (gene 4609); test: LTEA_HepaRG_MYC: Life Technologies and Expression Analysis (LTEA) Assay for MYC using HepaRG (AID 2283518)
Procedure, shortened: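 Differentiated HepaRG cells exposed 48 h in serum-free induction medium to 8 concentrations (top 100 uM, half-log steps; 0.5% DMSO), duplicate. MYC mRNA measured by Fluidigm qRT-PCR, normalized to ACTB, GAPDH, POLR2A; bidirectional fit versus DMSO.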

[16] = read-out: matrix metalloproteinase-3 (MMP3), MMP3 (gene 4314); test: LTEA_HepaRG_MMP3: Life Technologies and Expression Analysis (LTEA) Assay for matrix metalloproteinase-3 (MMP3) using HepaRG (AID 2283519)
Procedure, shortened: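 HepaRG, human; 48 h dosing, 8 conc. (max 100 uM, half-log), duplicate, 0.5% DMSO. Readout: MMP3 transcript by Fluidigm TaqMan qRT-PCR, ACTB/GAPDH/POLR2A-normalised. Gain or loss fitted vs DMSO.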

[17] = read-out: Paternally Expressed 10 (PEG10), PEG10 (gene 23089); test: LTEA_HepaRG_PEG10: Life Technologies and Expression Analysis (LTEA) Assay for Paternally Expressed 10 (PEG10) using HepaRG (AID 2283520)
Procedure, shortened: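 Chemicals tested on HepaRG cells for 48 h, highest concentration 100 uM. PEG10 expression assessed by qRT-PCR relative to DMSO control.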

[18] = read-out: Nuclear factor NF-kappa-B p105 subunit (Homo sapiens) (UniProt P19838); test: LTEA_HepaRG_NFKB1: Life Technologies and Expression Analysis (LTEA) Assay for Nuclear Factor Kappa B Subunit 1 (NFKB1) using HepaRG (AID 2283521)
Procedure, shortened: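 Differentiated human HepaRG cells in serum-free induction medium with 0.5% DMSO were exposed for 48 h to eight half-log concentrations, top 100 uM, in duplicate. NFKB1 mRNA measured by Fluidigm TaqMan qRT-PCR, normalised to ACTB, GAPDH and POLR2A; bidirectional fit versus DMSO.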

[19] = read-out: Protein phosphatase 2A (PPP2R4), PTPA (gene 5524); test: LTEA_HepaRG_PPP2R4: Life Technologies and Expression Analysis (LTEA) Assay for Protein phosphatase 2A (PPP2R4) using HepaRG (AID 2283522)
Procedure, shortened: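 Gene-expression endpoint in HepaRG hepatic cells: 48 h treatment across eight half-log concentrations up to 100 uM in 0.5% DMSO. PPP2R4 mRNA by qRT-PCR, normalized to three endogenous control genes.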

[20] = read-out: Phosphatase and tensin (PTEN), PTEN (gene 5728); test: LTEA_HepaRG_PTEN: Life Technologies and Expression Analysis (LTEA) Assay for Phosphatase and tensin (PTEN) using HepaRG (AID 2283523)
Procedure, shortened: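 Read-out is PTEN transcript level by multiplexed TaqMan qRT-PCR after 48 h chemical treatment of human HepaRG cultures in serum-free induction medium. Concentrations spanned 100 uM downward in half-log steps, 0.5% DMSO throughout; activity fitted in both directions against vehicle.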

Measured: AC50

Chain of Nuclear factor NF-kappa-B p105 subunit (Homo sapiens) (P19838 whole entry, looked up): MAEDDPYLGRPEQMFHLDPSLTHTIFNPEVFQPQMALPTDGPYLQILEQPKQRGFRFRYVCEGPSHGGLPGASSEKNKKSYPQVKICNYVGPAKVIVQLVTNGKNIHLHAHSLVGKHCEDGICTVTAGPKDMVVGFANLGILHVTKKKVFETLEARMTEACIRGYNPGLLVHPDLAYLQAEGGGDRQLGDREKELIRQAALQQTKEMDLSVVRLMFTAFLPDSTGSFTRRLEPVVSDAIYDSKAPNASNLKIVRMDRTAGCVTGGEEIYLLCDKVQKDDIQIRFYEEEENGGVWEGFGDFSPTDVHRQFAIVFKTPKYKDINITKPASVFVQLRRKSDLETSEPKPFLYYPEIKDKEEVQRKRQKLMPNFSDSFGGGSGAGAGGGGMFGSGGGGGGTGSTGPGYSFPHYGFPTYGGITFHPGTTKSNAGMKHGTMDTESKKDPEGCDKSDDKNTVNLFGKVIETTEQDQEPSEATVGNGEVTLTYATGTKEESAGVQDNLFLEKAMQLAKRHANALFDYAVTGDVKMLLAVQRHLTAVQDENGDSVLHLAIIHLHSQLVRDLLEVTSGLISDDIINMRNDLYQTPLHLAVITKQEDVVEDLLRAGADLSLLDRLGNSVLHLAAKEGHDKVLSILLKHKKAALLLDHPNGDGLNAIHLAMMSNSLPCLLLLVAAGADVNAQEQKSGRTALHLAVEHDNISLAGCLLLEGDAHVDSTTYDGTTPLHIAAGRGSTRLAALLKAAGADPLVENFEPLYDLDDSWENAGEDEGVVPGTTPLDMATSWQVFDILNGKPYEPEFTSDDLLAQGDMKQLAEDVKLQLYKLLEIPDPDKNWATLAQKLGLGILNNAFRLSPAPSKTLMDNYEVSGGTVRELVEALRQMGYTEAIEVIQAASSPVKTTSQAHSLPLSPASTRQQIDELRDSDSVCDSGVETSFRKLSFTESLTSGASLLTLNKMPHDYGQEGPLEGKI

CCCCOC(=O)c1ccccc1
inactive: all assays above

COS(C)(=O)=O
inactive: all assays above

NC(=O)NN=Cc1ccc([N+](=O)[O-])o1
inactive: [6] | [7] | [9] | [12] | [13] | [17] | [18] | [19] | [20]
active: [1] 13.3 µM | [2] 12.4 µM | [3] 9.92 µM | [4] 0.211 µM | [5] 50 µM | [8] 0.223 µM | [10] 11.6 µM | [11] 0.233 µM | [14] 9.92 µM | [15] 0.151 µM | [16] 0.256 µM

From PubChem BioAssay (EPA / NIEHS)
